Test results reported in PubChem BioAssay (NCATS).
Values joined by “and” are separate entries in the source; they are usually repeats but may differ in a detail not shown here. Equal entries are not always repeated. Records with an inconclusive call do not appear. Where a call stands in place of a potency, no number is given. Active and inactive are the calls of the source. The call rests on the fitted dose curve; in most records, active means well fitted cell-killing curve with a large enough effect; inconclusive means small, poorly fitted or top-dose-only effect; inactive means flat fitted curve, though single readings scatter.
Potency means the concentration at half of the fitted maximal effect.

Assay: qHTS of pediatric cancer cell lines to identify multiple opportunities for drug repurposing: Primary screen for DAOY cells (AID 1347090); further: nearly all actives have a fitted effect of over 55% in size
Settings: DAOY medulloblastoma viability, CellTiter-Glo luminescence, 48 h; series mostly up to 46 µM
In short: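 Eight- or eleven-point concentration series, 48 h treatment at 37 degrees C in growth media; readout CellTiter-Glo luminescence. Potency and efficacy were taken from the concentration-response curves.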
In the case of Cc1n[nH]c(C)c1Cc1sc2c(c1C(=O)N1C[C@H](O)CO1)c(=O)n(C)c(=O)n2CC(C)C, the Potency is reported as “inactive”. In the case of COc1ccc2c3n(c(=NC(=O)c4cccnc4)nc2c1OC)CCN3, the Potency is reported as 1.87 µM (active). In the case of CC(c1cc2ccccc2s1)N(O)C(N)=O (stereo not given), the Potency is reported as “inactive”. For Cc1cccc(-c2nn(C(=S)Nc3ccccc3)cc2-c2ccnc3ccccc23)n1, the Potency was “inactive”. For Fc1ccc(Cl)cc1-c1nc(Nc2ccncc2)c2nccnc2n1, the Potency was “inactive”. With CCC(C)(C)C(=O)O[C@H]1C[C@@H](C)C=C2C=C[C@H](C)[C@H](CC[C@@H]3C[C@@H](O)CC(=O)O3)[C@H]21 the Potency was 6.68 µM (active) and 5.9 µM (active). For CCc1ccc(CCOc2ccc(CC3SC(=O)NC3=O)cc2)nc1 (stereo not given), the Potency was “inactive”. For COc1cc(Oc2ccnc3cc(OC)c(OC)cc23)ccc1NC(=O)NC(C)c1nccs1 (stereo not given), the Potency was “inactive”. In the case of NC(=O)c1ccc(-c2nc(-c3ccc4c(c3)OCCO4)c(-c3ccccn3)[nH]2)cc1, the Potency is reported as “inactive”. For Cc1ccnc(NS(=O)(=O)c2ccc(NC(=O)Nc3ccc(S(=O)(=O)Nc4nccc(C)n4)cc3)cc2)n1, the Potency was “inactive”. With Nc1cccc(S(=O)(=O)N2CCCN(S(=O)(=O)c3ccc4c(c3)OCCO4)CC2)c1 the Potency was “inactive”. For CN(C)C(=O)c1ccc(S(=O)(=O)c2ccc(NC(=O)[C@@](C)(O)C(F)(F)F)c(Cl)c2)cc1, the Potency was 18.7 µM (active). For NC(=O)C1CCCc2c1[nH]c1ccc(Cl)cc21 (stereo not given), the Potency was “inactive”. For c1ccc(-c2nn3c(c2-c2ccnc4cc(OCCN5CCOCC5)ccc24)CCC3)nc1, the Potency was “inactive”. With C[C@H](NC(=O)Cc1cc(F)cc(F)c1)C(=O)N[C@@H]1C(=O)N(C)c2ccccc2-c2ccccc21 the Potency was 11.8 µM (active).
